What was measured:
Assay type in all cases: functional
[1] = biological target: Solute carrier family 2, facilitated glucose transporter member 1 (Homo sapiens) (UniProt P11166); experiment: ST_JUDE_LEISH: Cytotoxicity at 2uM final concentration against transgenic Leishmania Mexicana promastigotes LmGLUT1 that are glucose transport deficient and complemented with the human glucose transporter GLUT1. Activity is measured by DNA content using SYBR green in vitro
[2] = biological target: Hexose transporter 1 (Plasmodium falciparum) (UniProt O97467); experiment: ST_JUDE_LEISH: Cytotoxicity at 2uM final concentration against transgenic Leishmania Mexicana promastigotes LmPfHT that are glucose transport deficient and complemented with the Plasmodium falciparum hexose transporter. Activity is measured by DNA content using SYBR green in vitro
[3] = biological target: Glucose transporter (Leishmania mexicana) (UniProt O61059); experiment: ST_JUDE_LEISH: Cytotoxicity at 2uM final concentration against transgenic Leishmania Mexicana promastigotes LmGT2 that are glucose transport deficient and complemented with the L. Mexicana glucose transporter 2. Activity is measured by DNA content using SYBR green in vitro

Solute carrier family 2, facilitated glucose transporter member 1 (Homo sapiens), sequence (P11166 whole entry): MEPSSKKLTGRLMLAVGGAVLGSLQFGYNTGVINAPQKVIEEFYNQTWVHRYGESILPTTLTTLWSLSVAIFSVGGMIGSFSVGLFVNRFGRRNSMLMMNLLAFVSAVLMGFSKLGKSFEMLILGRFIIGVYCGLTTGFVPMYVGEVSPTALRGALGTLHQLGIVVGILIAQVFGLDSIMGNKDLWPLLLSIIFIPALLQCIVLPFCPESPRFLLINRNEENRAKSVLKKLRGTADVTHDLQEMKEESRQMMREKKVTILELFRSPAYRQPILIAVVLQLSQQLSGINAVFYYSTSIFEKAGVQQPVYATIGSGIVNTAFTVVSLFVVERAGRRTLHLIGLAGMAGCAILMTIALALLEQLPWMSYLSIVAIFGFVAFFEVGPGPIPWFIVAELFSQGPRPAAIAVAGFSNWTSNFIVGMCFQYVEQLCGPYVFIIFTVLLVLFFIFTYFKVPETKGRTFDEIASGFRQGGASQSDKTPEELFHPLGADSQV

Row | SMILES | inhibition [1] | inhibition [2] | inhibition [3]
1 | COc1ccccc1CCNC(=O)c1cnc(N2CCN(c3ccncc3)CC2)c(Cl)c1 | 74.5% | 83.8% | 82.9%
2 | O=[N+]([O-])c1ccc(C=NNc2nc(Nc3ccccc3)nc(Nc3ccccc3)n2)o1 | 13.4% | 18.9% | 2.58%
3 | CC(C)CN1CCCN(Cc2cccc(NC(=O)c3ccc(Cl)c(Cl)c3)c2)CC1 | 10.4% | 10.2% | 4.5%
4 | COc1ccc(-c2ccc(NC(=O)c3cccc(F)c3)cc2)cc1CN1CCCN(C)CC1 | 4.26% | 2.56% | -2.3%
5 | O=[N+]([O-])c1ccc(C(O)P(=O)(c2ccccc2)c2ccccc2)cc1 (stereo unspecified) | -0.33% | -0.85% | -0.11%
6 | COc1ccc(CNCc2ccc(-c3ccc(-c4nc5cccc(C)c5[nH]4)s3)cc2)cc1 | 18.1% | 13.2% | 12.6%
7 | CCCN1CCN(CCNC(=O)c2cccc(Nc3nccc(Nc4ccc(Oc5ccccc5)cc4)n3)c2)CC1 | 0.38% | 0.74% | 1.04%
8 | CCCC(C)Nc1nc(C)cc(N[C@@H](CC(C)C)C(=O)Nc2ccc(OC)cc2)n1 (stereo partly specified) | 3.3% | 3.9% | 1.36%
9 | O=C(Nc1ccc2c(c1)CCC2)N[C@H]1CCN(CCCCCNC(=O)C2CC2c2ccc(Cl)c(Cl)c2)C1 (stereo partly specified) | -0.7% | 0.43% | -0.01%
10 | Cc1ccc(NC(=O)c2ccc(CN3CCCN(CCC(C)C)CC3)cc2)cc1C | 14.1% | 14.9% | 15.6%
11 | COc1cccc(OC)c1CN1CCC(N(C)CCCCCCCCN2CCC(OC(=O)Nc3ccccc3-c3ccccc3)CC2)CC1 | 105% | 108% | 74.3%
12 | O=C(NCCCCN1CCC(c2ccc3c(c2OCCOCCO)CCCC3)CC1)c1ccc(-c2ccc(C(F)(F)F)cc2)cc1 | 0.77% | 2.47% | 0.76%

— ChEMBL document CHEMBL3433997, “St. Jude Leishmania screening dataset” (2016)
